Assay outcomes as filed in PubChem.
Most compounds without a hit are left out; they make up all but 11% or so of the library.
hNpr1 antagonist: human Npr1 receptor antagonism; AID 1347048; P16066; Potency, µM (doses to about 46.3 µM), actives largely listed as inhibitors; HEK293 hNpr1 GloSensor cGMP, ANP-stimulated luminescence; 1.6% of 76,000 active; calls by dose curve; note: nearly all actives have a fitted effect of over 60% in size
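Compound pre-incubated 30 min at room temperature on GloSensor-loaded HEK293 cells stably carrying hNpr1 and the pGS-40F cGMP biosensor. Stimulation uses hNppA at 0.1 nM final; luminescence is taken at baseline and 20 min post-agonist.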
3T3 cytotox: kills NIH 3T3 cells; AID 1345082; Potency, µM (highest dose often 96.7 µM), actives largely listed as inhibitors; NIH 3T3 viability, CellTiter-Glo ATP luminescence, 48-72 h; 4.3% of 94,000 active; note: nearly all actives have a fitted effect of over 55% in size
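NIH 3T3 cells at 400 cells/well received 23 nL of compound by pintool and were incubated 48 or 72 h at 37 °C. Viability was read as ATP-coupled CellTiter-Glo luminescence.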
Luciferase inh: inhibitors of firefly (Photinus pyralis) luciferase; purified P. pyralis luciferase, luminescence, biochemical; Potency, µM (series often up to 115 µM), hits mostly inhibitors; P08659; 2.5% of 76,000 active; AID 1347043; note: nearly all actives have a fitted effect of over 65% in size
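Biochemical qHTS: compound (6-point titration) added to 10uM D-luciferin plus 10uM ATP in Tris acetate pH 7.5 buffer with Mg, Tween-20 and BSA, then purified enzyme at 10nM; light output imaged.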
HEK293 tox: HEK 293 cell cytotoxicity; AID 1345083; 6.6% of 94,000 active; HEK 293 viability, ATP luminescence (CellTiter-Glo), 48-72 h; Potency, µM (highest dose often 115 µM), hits mostly inhibitors; note: nearly all actives have a fitted effect of over 60% in size
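250 HEK 293 cells/well; compound by pintool; incubated 48 or 72 hr at 37 degree Celsius; CellTiter-Glo added, 10 min RT, luminescence imaged.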
Hits are given with their value; n = inactive; u = inconclusive; x = no result given. Unless noted, calls come from the whole dose curve; as a rule, active = well fitted curve in the direction sought with a large enough effect; inconclusive = small, poorly fitted or top-dose-only effect, or another doubt; inactive = no such curve, though single readings can be large; an effect the other way counts as inactive or inconclusive.

SMILES | hNpr1 antagonist | 3T3 cytotox | Luciferase inh | HEK293 tox
COCCCNC(=O)c1cccc(-c2ccc(OC)nn2)c1 | x | n | x | n
COC1CCN(c2ccc3nnc(-c4ccccn4)n3n2)CC1 | n | 50.1µM | n | n
O=C(c1ccc2nnc(-c3cccnc3)n2c1)N1CCOCC1 | x | n | x | n
Cc1ccccc1OCc1nc(C2CN(C(=O)Cc3cccc(F)c3)C2)no1 | n | 39.8µM | n | 44.7µM
O=C1CC2(CCN(Cc3cccc4ccccc34)CC2)Oc2cc(Cl)ccc21 | n | u | n | u
CC1=C[C@@H](CNC(=O)NC(C)C)[C@H](C(C)C)C[C@H]1Cc1nnc(-c2ccccc2F)o1 | n | 31.6µM | n | 79.4µM
O=C(NC1CCCN(c2cc(-c3ccccc3)[nH]n2)C1)c1ccsc1 (stereo unspecified) | n | u | u | u
Cc1ccccc1-c1nc(Cn2ccnc2C(C)C)c(C)o1 | u | u | n | 28µM
COCCOCC(=O)N1CCCCCCNC(=O)[C@@H]2C[C@@H](c3nc(Cc4ccccc4)no3)C[C@@H]21 | n | n | n | n
O=C(c1ccc(F)cc1)N1CCn2c(nnc2-c2ccccc2)C1 | n | n | n | n
COc1cccc(CNC(=O)c2ccc3oc(-c4ccncc4)nc3c2)c1 | x | n | x | n
c1ccc(-c2nnc3ccc(N4CCc5ccccc5C4)nn23)nc1 | n | u | n | 70.8µM
CC1(C(=O)NCC2CC2)CCc2cnc(NCc3ccccc3)nc21 (stereo unspecified) | n | u | n | 40µM
COc1ccc(CNC(=O)C2CCCN2Cc2ccc(-c3cncnc3)cc2)cc1 (stereo unspecified) | x | n | x | u
Cc1ccc(C(=O)NC2CCCN(c3cc(-c4ccccc4)[nH]n3)C2)cc1F (stereo unspecified) | n | u | n | u
COc1ccccc1-c1cccc(C(=O)N2CCN(C(=O)c3ccc(C)cc3)CC2)c1 | x | u | x | 40µM
COc1ccc(-c2cnc3[nH]cc(CC(=O)N4CCOCC4)c3c2)cn1 | n | 25.1µM | u | u
COc1cccc(CN2Cc3nc(-c4ccccc4)ccc3OCC2=O)c1 | n | u | n | 79.4µM
CC(C)(C)c1cc(C[C@H]2CNCC[C@H]2CC(=O)Nc2ccccc2)no1 | n | 112µM | n | u
c1csc(-c2nc3nccc(-c4ccsc4)n3n2)c1 | n | u | n | u
CCCC(C)C(=O)N1CCn2nc(C(=O)Nc3ccccc3)cc2C1 (stereo unspecified) | n | n | n | 35.5µM
CNC(=O)c1cc(-c2ccc([S+](C)(=O)[O-])cc2)cc2c1OCCN2Cc1cccnc1 | n | 8.9µM | n | n
Clc1ccc(-c2cnc([C@@H]3COCCN3Cc3cnc[nH]3)[nH]2)cc1 | n | n | n | n
COc1ccc(Cn2c(=O)[nH]c3cccnc32)cc1 | n | n | n | n
Cn1ncc2c(C(=O)NCCCNC(=O)OC(C)(C)C)cc(-c3ccccc3F)nc21 | x | u | x | 45µM
SMILES | hNpr1 antagonist | 3T3 cytotox | Luciferase inh | HEK293 tox
Cc1ccc(CN2CCOC[C@H](Oc3ccc(C(F)(F)F)cc3)C2)cc1 | n | 79.4µM | n | 100µM
O=C(NCC1CCCCC1)C1CCc2nnc(-c3cccc(C(F)(F)F)c3)n21 (stereo unspecified) | x | n | x | n
Cc1cc2c(-c3cccc(S(C)(=O)=O)c3)nc(-c3c(C)noc3C)cc2[nH]1 | u | 8.9µM | n | u
CC1Oc2ccc(NC(=O)c3ccccc3Cl)cc2CN(Cc2ccc3c(c2)OCO3)C1=O (stereo unspecified) | n | u | n | u
CC1Oc2ccc(NS(=O)(=O)c3cccc(Cl)c3)cc2CN(Cc2ccccc2Cl)C1=O (stereo unspecified) | n | 22.4µM | n | u
Cc1noc(C)c1-c1cc2c(cc(C)n2C)c(Nc2ccncn2)n1 | n | 20µM | n | u
O=C(Cc1ccc(F)cc1)NC1CCN(CCn2nc3n(c2=O)CCCC3)C1 (stereo unspecified) | x | n | x | n
O=C(NCc1cccs1)c1nc2cccnc2n(C2CCCCC2)c1=O | x | n | x | n
